Compounds with a hit are over-represented: about 4.1% of the library has one in this group of screens.
LEDGF integ inh: blocks HIV-1 LEDGF/p75-dependent DNA integration; TR-FRET IN-LEDGF/p75 DNA integration, Eu/Cy5; inhibition, % at 3.7 µM; actives 0.64% (n = 370,000);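 active = inhibition above the screen-wide mean plus 3 SD, cut at about 13% in these data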;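 note: signal is the Cy5 over europium emission ratio at 671 and 618 nm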
PRMT1 inh: inhibitors of human PRMT1. AID 652257. inhibition, % at 2.79 µM. actives 1.3% (n = 370,000). recombinant PRMT1, activity-based probe fluorescence polarization. Q99873;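 active = inhibition above about 21% made by adding two undisclosed values, limit read from the data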
Target sequence (Q99873 whole entry, looked up): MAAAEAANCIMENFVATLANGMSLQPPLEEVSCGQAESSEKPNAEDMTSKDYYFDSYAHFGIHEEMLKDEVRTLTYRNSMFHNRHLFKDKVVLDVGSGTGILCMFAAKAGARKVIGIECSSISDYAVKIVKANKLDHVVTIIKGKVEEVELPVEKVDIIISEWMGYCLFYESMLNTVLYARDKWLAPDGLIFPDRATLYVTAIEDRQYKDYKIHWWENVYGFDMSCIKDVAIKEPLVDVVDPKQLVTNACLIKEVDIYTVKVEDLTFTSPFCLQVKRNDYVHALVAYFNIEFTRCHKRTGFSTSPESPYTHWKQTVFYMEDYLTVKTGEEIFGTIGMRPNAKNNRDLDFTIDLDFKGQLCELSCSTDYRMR
rCAG RNA binder: binds r(CAG) RNA repeats; r(CAG) RNA repeat, TO-PRO-1 dye displacement fluorescence; inhibition, % at 3 µM; actives 1.3% (n = 370,000);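 active = inhibition above the plate cutoff, the mean of all test compounds on that plate plus 3 SD, cut at about 35% in these data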;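 note: higher means more dye released from RNA so lower well fluorescence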
ABHD5-PLIN5 inh: inhibitors of human ABHD5-perilipin-5 interaction | Q00G26+Q8WTS1 | Split G. princeps luciferase complementation, luminescence, 4 h | inhibition, % at 4 µM | actives 0.78% (n = 360,000);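 active = inhibition above the mean inhibition across every tested compound plus 3 SD, cut at about 22% in these data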
MBD2 DNA inh: blocks human MBD2 binding to methylated DNA | TR-FRET, MBD2 binding to methylated oligonucleotide | AID 686964 | actives 0.31% (n = 370,000) | Q9UBB5 | inhibition, % at 4.4 µM; in the data active = inhibition above about 13%
UHRF1 binding: human UHRF1 methylated DNA binding inhibitors; Q96T88; inhibition, % at 4.4 µM; UHRF1 binding to methylated oligo, TR-FRET; actives 0.75% (n = 370,000);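 note: UHRF1 SRA domain binding a hemimethylated CpG hairpin DNA probe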
UHRF1 ctr MBD2: counter-screen for MBD2 inhibitors: human UHRF1 methylated DNA binding inhibitors | UHRF1 binding to methylated oligonucleotide, TR-FRET | actives 25% (n = 1,000) | inhibition, % at 4.4 µM | shares compounds with MBD2 DNA inh;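 note: UHRF1 SRA domain binding a labeled hemimethylated CpG hairpin DNA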
MBD2 DBD conf: confirmation of human MBD2-DBD methylated oligonucleotide binding inhibitors | shares compounds with MBD2 DNA inh | TR-FRET MBD2-DBD binding to methylated oligonucleotide | inhibition, % at 4.4 µM | actives 26% (n = 1,000); in the data active = inhibition above about 14%
A number is an active result; - = inactive; . = no result shown. Cut-off read from the data, not from the text of the source, unless noted: active = inhibition above about 21%; inactive = the rest.

SMILES	LEDGF integ inh	PRMT1 inh	rCAG RNA binder	ABHD5-PLIN5 inh	MBD2 DNA inh	UHRF1 binding	UHRF1 ctr MBD2	MBD2 DBD conf
CNC(C)C(=O)NC(C(=O)N1CCCC1C(=O)NNc1ccccc1)C(C)C (centres undefined)	-	-	-	-	45.5	56.1	-	-
O=C(CCN1C(=O)c2ccccc2C1=O)Nc1ccc(-c2nc3ccccc3s2)cc1	-	-	-	-	-	-	.	.
Cc1cccc(CN2CCN(C3CN(Cc4cn(Cc5cccc(C(F)(F)F)c5)nn4)S(=O)(=O)C3)CC2)c1 (centres undefined)	-	-	-	-	14.0	-	-	-
O=C(NCCc1ccccc1Cl)[C@@H]1CCCN1C(=O)[C@H](Cc1cccnc1)NC(=O)N1CCOCC1	-	-	-	.	-	-	.	.
COc1ccc(OCC(=O)Nc2ccc(S(=O)(=O)Nc3cc(C)on3)cc2)cc1	-	-	-	-	-	-	.	.
COc1cc(OC)cc(C(=O)Nc2ccc3c(c2)CCCN3C(=O)c2cccs2)c1	-	-	-	-	24.9	-	-	-
COC(=O)c1ccc(CSc2nc3c(c(=O)[nH]2)CCC3)cc1	-	-	-	-	15	-	-	-
CSc1ccc(Cl)c(C(=O)OCC(=O)NCC(C)C)c1	-	-	-	-	-	-	.	.
CC12CCC(C(N)=O)(c3nc4ccccc4nc31)C2(C)C (centres undefined)	-	-	-	-	13.4	-	-	-
CC(=O)Nc1cc(-c2cccc(NS(C)(=O)=O)c2)cn2c(-c3cccc(C(F)(F)F)c3)cnc12	-	-	-	-	-	-	.	.
CCOC(=O)N[C@H](C(=O)N1CCC[C@H]1C(=O)NCCc1ccccc1Cl)C1CCCCC1	-	-	-	.	-	-	.	.
Nc1c2ccccc2nc2ccccc12	-	-	-	-	26	-	31	37
CN(C)[C@H]1CCN(c2ccc3c(c2)O[C@@H]2CCN(C2)S3(=O)=O)C1	-	-	-	.	18	-	-	-
Cc1cccc(/C=N/n2c(-c3cc(-c4ccccc4)n[nH]3)n[nH]c2=S)c1	-	-	-	-	-	-	.	.
CNc1c2cccc(C)c2nc2c(C(=O)NCCN(C)C)cccc12	-	-	-	-	90.8	61.0	54.7	103.2
COc1ccc(Cc2c[nH]c(=O)[nH]c2=O)cc1	-	-	-	-	16.1	23.6	-	-
CCOC(=O)Cn1cc(CN2CCS(=O)(=O)N(Cc3ccccc3)C(C(=O)OC)C2)nn1 (centres undefined)	-	-	-	.	14	-	-	-
CCN1CCN(Cc2ccc(NC(=O)c3cccc(-c4ccc5nc(NC(=O)C6CC6)sc5n4)c3)cc2C(F)(F)F)CC1	-	-	-	.	-	-	.	.
Cc1ccccc1NC(=O)c1ccc(CN2CCc3ccccc3C2)cc1	-	-	-	-	34	-	-	-
CC(C)(SC(=S)N1CCCCCC1)C(=O)O	-	-	-	-	-	-	.	.
Nc1nnnn1/N=C\c1ccc(Cl)c([N+](=O)[O-])c1	-	-	-	-	-	-	.	.
CCc1ccc(/C=C2\SC(=S)N(CCCC(=O)Nc3cc(C)on3)C2=O)cc1	-	-	-	-	14.7	-	-	-
CC(C)(C)NC(=O)NC(=O)CSc1nnc(COc2ccccc2Cl)o1	-	-	-	-	21	31	-	-
O=S1(=O)N[C@@H](Cc2ccccc2)COc2cccc(N3CCCCC3)c21	-	-	-	.	-	-	.	.
O=C1CCCN1CC(O)CS(=O)(=O)Cc1ccc(Cl)c(Cl)c1 (centres undefined)	-	-	-	-	15.7	-	-	-
SMILES	LEDGF integ inh	PRMT1 inh	rCAG RNA binder	ABHD5-PLIN5 inh	MBD2 DNA inh	UHRF1 binding	UHRF1 ctr MBD2	MBD2 DBD conf
Cc1cc(C(=O)COC(=O)c2cc(Cl)c(O)c(Cl)c2)c(C)n1C	42.6	-	-	-	17.5	33.4	-	-
CC(C)C[C@@H](CN1CCC[C@H]1CN1C(=O)C(=O)NC[C@@H]1Cc1ccc(O)cc1)N1C[C@H](Cc2ccccc2)N(CC2CCCCC2)C(=O)C1=O	-	-	-	-	17.1	25.4	-	-
CCn1cnc2cc(NC(=O)COc3ccc(C)cc3)ccc21	-	-	-	-	14.7	-	-	-
NC(=O)c1sc2nc3c(c(-c4ccco4)c2c1N)CCCC3	-	-	-	-	-	-	.	.
COc1ccc2nc3cc(Cl)ccc3c(Nc3cc(CN4CCCC4)c(O)c(CN4CCCC4)c3)c2n1	-	-	-	-	55	72	86	88
COC(=O)c1cc(=O)n(CCc2ccc(OC)cc2)c(=Nc2ccc(F)c(Cl)c2)s1	-	-	-	-	-	-	.	.
CCCCOCCCNS(=O)(=O)Cc1ccccc1	-	-	-	-	19.6	-	-	-
O=C(Nc1sc2c(c1C(=O)O)CCCC2)c1ccc(F)cc1	-	-	-	-	-	-	.	.
O=C(COC(=O)C1CC1)NC(=O)c1ccccc1	-	-	-	-	15.7	22.5	-	-
Cc1cccc(Cn2cc(SCC(=O)Nc3nccs3)c3ccccc32)c1	-	-	-	-	30	-	-	-
CCN(Cc1ccccc1)S(=O)(=O)c1c(C)[nH]c(C)c1C(=O)N1CCCCC1	-	-	-	-	14	-	-	-
CSc1ccc(CN(C)CC(=O)Nc2cccc(Br)c2)cc1	-	-	-	-	-	-	.	.
NS(=O)(=O)c1ccc(NNC(=O)c2ccccc2)cc1	-	-	-	-	-	-	.	.
CN[C@H]1C[C@H]2c3[nH]c4c(-c5cccc(C)c5)cccc4c3CCN2C[C@H]1[C@H](C)O	-	-	-	.	-	-	.	.
Cc1ccc(S(=O)(=O)N2[C@@H](c3ccc(Cl)c(Cl)c3)C(C(=O)O)=C[C@H]2C(C)(C)C)cc1	.	.	.	-	.	.	.	.
Cc1ccc(-c2csc3nc4cc(C(=O)NC5CCC(O)CC5)ccc4c(=O)n23)cc1 (centres undefined)	-	-	-	-	13.8	-	-	-
C/C(C=NNC(=O)CSc1nnc(-c2ccc(Cl)cc2)n1-c1ccc(C)cc1)=C\c1ccccc1	-	-	-	.	-	-	.	.
O=C(O)CC(NC(=O)COc1ccc(Cl)cc1Cl)C(=O)O (centres undefined)	-	-	-	-	26.1	-	-	-
COc1cc(OC)c(OC)cc1/C=C/c1ccnc2ccccc12	-	-	-	-	-	-	.	.
COc1ccc(-c2[nH]nc3oc(=O)cc(C)c23)cc1	-	-	-	-	14	-	-	-

High-throughput results as filed in PubChem BioAssay.
